The source of these data is PubChem BioAssay (EPA / NIEHS).

Results filed as inconclusive are left out. Active and inactive are the calls of the source. How the source made its calls: active means hit-call score of the fitted dose curve at least 0.9, where 1 is the maximum; inconclusive means response in the unintended direction; inactive means score below 0.9.

Cellular tumor antigen p53 (Homo sapiens), sequence (P04637 whole entry, looked up): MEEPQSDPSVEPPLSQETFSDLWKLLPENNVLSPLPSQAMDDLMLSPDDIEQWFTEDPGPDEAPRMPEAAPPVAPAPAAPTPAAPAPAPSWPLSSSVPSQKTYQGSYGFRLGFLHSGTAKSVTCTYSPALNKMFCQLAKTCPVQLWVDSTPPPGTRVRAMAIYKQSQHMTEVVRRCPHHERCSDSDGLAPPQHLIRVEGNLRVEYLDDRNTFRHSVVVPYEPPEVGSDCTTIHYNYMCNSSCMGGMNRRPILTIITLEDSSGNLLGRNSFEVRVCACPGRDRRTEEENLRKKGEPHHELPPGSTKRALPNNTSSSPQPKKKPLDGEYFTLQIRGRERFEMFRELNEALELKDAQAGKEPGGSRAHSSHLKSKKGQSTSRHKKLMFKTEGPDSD

This experiment concerns the target Cellular tumor antigen p53 (Homo sapiens) (UniProt P04637). Briefly: TOX21_p53_BLA_p2_ratio: Tox21 HCT-116 p53 Agonism Beta-lactamase Assay, Ratio, Phase 2 (AID 2283592). The essentials:
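Plated HCT116 p53-bla cells (4000/well) received compound after 5 h, then 16 h at 37C/5% CO2. CCF4-AM added, 2 h RT. Ratio of 460 to 530 nm emission taken as the p53 reporter signal.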
`Nc1ccc(N=Nc2ccc(N)cc2)cc1`: the result was inactive.

`N[C@@H](CCC(=O)Nc1ccc([N+](=O)[O-])cc1)C(=O)O`: the result was inactive.

Consider `CC(C)NC[C@@H](O)COc1cccc2ccccc12`, for which the outcome was inactive.

Regarding `CCN(C)C(=O)Oc1cccc([C@H](C)N(C)C)c1`, the outcome was inactive.

Take `CN(C)CCN(Cc1ccccc1)c1ccccn1`: the result was inactive.

As to `OCCOc1ccc(OCCO)cc1`, the result was inactive.

Take `CCOc1ccc(S(=O)(=O)O)c2cccnc12`: the result was inactive.

Turning to `NC(=O)OCC(O)COc1ccc(Cl)cc1` (stereo not given), the result was inactive.

With `O=[N+]([O-])c1ccc(Oc2ccc([N+](=O)[O-])cc2)cc1`, the outcome was inactive.

Turning to `CN1CCc2c(c3ccccc3n2Cc2ccccc2)C1`, the result was inactive.

`Cc1ccc(/C(=C\CN2CCCC2)c2ccccn2)cc1`: the outcome was inactive.

For the compound `Cc1cc(O)ccc1O`, the outcome was inactive.

For `CC(C)c1ncc([N+](=O)[O-])n1C`, the outcome was inactive.

Consider `O=C(O)CCC/C=C\C[C@@H]1[C@@H](/C=C/[C@@H](O)COc2cccc(Cl)c2)[C@H](O)C[C@@H]1O`, for which the result was inactive.

Consider `Cc1cc(=O)c(C(=O)N[C@@H](C(=O)N[C@@H]2C(=O)N3C(C(=O)O)=C(CSc4nnnn4C)CS[C@H]23)c2ccc(O)cc2)c[nH]1`, for which the outcome was inactive.

On to `CCCc1nc2c(C)cc(-c3nc4ccccc4n3C)cc2n1Cc1ccc(-c2ccccc2C(=O)O)cc1`, for which the result was inactive.

For the compound `S=C(SSSSSSC(=S)N1CCCCC1)N1CCCCC1`, the outcome was inactive.

As for `C[C@]12CC[C@@H]3c4ccc(OC(=O)c5ccccc5)cc4CC[C@H]3[C@@H]1CC[C@@H]2O`, the outcome was inactive.

`CCCCOC(=O)C(=O)Nc1cccc(-c2nn[nH]n2)c1`: the outcome was inactive.

In the case of `COc1ccc(-c2cc(C(F)F)nn2-c2ccc(S(N)(=O)=O)cc2)cc1F`, the result was inactive.
